The full data set covers some 7,900 targets. This sample favours those with a hit. About 0.6% of all pairs of compound and target were hits. Values without a mark were called inactive.
Columns and labels:
Assay in all cases: log2 fold change, soluble protein after heating vs DMSO (PISA); higher = thermal stabilisation; K562 cells, 10 uM, 30 min; active = over 0.2 and 3.5 SD of the protein, either way, in both replicates (recomputed)
[1] = compound: CC[C@@H]1C(=O)N(C)c2cnc(Nc3ccc(C(=O)NC4CCN(C)CC4)cc3OC)nc2N1C1CCCC1
Procedure, shortened: (§1)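 K562 cells (2×10^6 cells/mL) were treated with 10 μM compound for 30 min, and aliquots were heated for 3 min over 48°C-58°C. Pooled aliquots were extracted in PBS with 0.5% NP-40 at 4°C, and the supernatant after 21,000xg for 90 min was measured by TMTpro 16plex LC-MS/MS with channel sums equalised. Reported thermal stability, relative to control samples and from duplicates, is a log2 fold change.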

volasertib = compound: CC[C@@H]1C(=O)N(C)c2cnc(Nc3ccc(C(=O)N[C@H]4CC[C@H](N5CCN(CC6CC6)CC5)CC4)cc3OC)nc2N1C(C)C [volasertib]
Procedure, shortened: as §1

[2] = compound: CC[C@H](C)N1C=C(C2=C(C=C(C=C21)C3=CN=C(C=C3)N4CCNCC4)C(=O)NCC5=C(C=C(NC5=O)C)C)C
Procedure, shortened: as §1

epoxomicin = compound: CC[C@H](C)[C@@H](C(=O)N[C@@H]([C@@H](C)O)C(=O)N[C@@H](CC(C)C)C(=O)[C@]1(CO1)C)NC(=O)[C@H]([C@@H](C)CC)N(C)C(=O)C [epoxomicin]
Procedure, shortened: as §1

[3] = compound: CCn1c(C(=O)N(C2CC2)C2CC2)cc2c3c(ncn3C)c(Nc3cc(C)n(C)n3)nc21
Procedure, shortened: as §1

[4] = compound: CCn1cc(-c2ccnc3[nH]c(-c4cccc(CN(C)C)c4)cc23)c(-c2ccc(NC(=O)N(C)C)cc2)n1
Procedure, shortened: as §1

[5] = compound: CN(C)CC(=O)Nc1ccc2[nH]c(=O)c3ccccc3c2c1
Procedure, shortened: as §1

rosiglitazone = compound: CN(CCOC1=CC=C(C=C1)C[C@H]2C(=O)NC(=O)S2)C3=CC=CC=N3 (racemic) [rosiglitazone]
Procedure, shortened: as §1

[6] = compound: CN1C2=C(C3=C1C(=O)N(N=C3)CC4=CC(=CC=C4)N)SC(=C2)S(=O)C
Procedure, shortened: as §1

[7] = compound: CN1CCC(CNc2ccc3ncc(-c4cccc(OC(F)(F)F)c4)n3n2)CC1
Procedure, shortened: as §1

saracatinib = compound: CN1CCN(CCOc2cc(OC3CCOCC3)c3c(Nc4c(Cl)ccc5c4OCO5)ncnc3c2)CC1 [saracatinib]
Procedure, shortened: as §1

sotrastaurin = compound: CN1CCN(c2nc(C3=C(c4c[nH]c5ccccc45)C(=O)NC3=O)c3ccccc3n2)CC1 [sotrastaurin]
Procedure, shortened: as §1

alvocidib = compound: CN1CC[C@H](c2c(O)cc(O)c3c(=O)cc(-c4ccccc4Cl)oc23)[C@H](O)C1 [alvocidib]
Procedure, shortened: as §1

Tubastatin A = compound: CN1CCc2c(c3ccccc3n2Cc2ccc(C(=O)NO)cc2)C1 [Tubastatin A]
Procedure, shortened: as §1

[8] = compound: CNC(=O)C1=CC=CC=C1NC2=NC(=NC=C2Cl)NC3=C(C=C(C=C3)N4CCOCC4)OC
Procedure, shortened: as §1

defactinib = compound: CNC(=O)c1ccc(Nc2ncc(C(F)(F)F)c(NCc3nccnc3N(C)S(C)(=O)=O)n2)cc1 [defactinib]
Procedure, shortened: as §1

rucaparib = compound: CNCc1ccc(-c2[nH]c3cc(F)cc4c3c2CCNC4=O)cc1 [rucaparib]
Procedure, shortened: as §1

[9] = compound: CNc1nc(-c2ccc3c(N)n[nH]c3c2)cc(N2C[C@@H](C(=O)NC3CCCCC3)CC[C@H]2C)n1
Procedure, shortened: as §1

encorafenib = compound: COC(=O)N[C@@H](C)CNc1nccc(-c2cn(C(C)C)nc2-c2cc(Cl)cc(NS(C)(=O)=O)c2F)n1 [encorafenib]
Procedure, shortened: as §1

[10] = compound: COC(=O)[C@H](CCSC)NC(=O)C1=C(C=C(C=C1)NC[C@H](CS)N)C2=CC=CC=C2
Procedure, shortened: as §1

Sequence of UniProt Q8IY18 (Q8IY18 whole entry, looked up): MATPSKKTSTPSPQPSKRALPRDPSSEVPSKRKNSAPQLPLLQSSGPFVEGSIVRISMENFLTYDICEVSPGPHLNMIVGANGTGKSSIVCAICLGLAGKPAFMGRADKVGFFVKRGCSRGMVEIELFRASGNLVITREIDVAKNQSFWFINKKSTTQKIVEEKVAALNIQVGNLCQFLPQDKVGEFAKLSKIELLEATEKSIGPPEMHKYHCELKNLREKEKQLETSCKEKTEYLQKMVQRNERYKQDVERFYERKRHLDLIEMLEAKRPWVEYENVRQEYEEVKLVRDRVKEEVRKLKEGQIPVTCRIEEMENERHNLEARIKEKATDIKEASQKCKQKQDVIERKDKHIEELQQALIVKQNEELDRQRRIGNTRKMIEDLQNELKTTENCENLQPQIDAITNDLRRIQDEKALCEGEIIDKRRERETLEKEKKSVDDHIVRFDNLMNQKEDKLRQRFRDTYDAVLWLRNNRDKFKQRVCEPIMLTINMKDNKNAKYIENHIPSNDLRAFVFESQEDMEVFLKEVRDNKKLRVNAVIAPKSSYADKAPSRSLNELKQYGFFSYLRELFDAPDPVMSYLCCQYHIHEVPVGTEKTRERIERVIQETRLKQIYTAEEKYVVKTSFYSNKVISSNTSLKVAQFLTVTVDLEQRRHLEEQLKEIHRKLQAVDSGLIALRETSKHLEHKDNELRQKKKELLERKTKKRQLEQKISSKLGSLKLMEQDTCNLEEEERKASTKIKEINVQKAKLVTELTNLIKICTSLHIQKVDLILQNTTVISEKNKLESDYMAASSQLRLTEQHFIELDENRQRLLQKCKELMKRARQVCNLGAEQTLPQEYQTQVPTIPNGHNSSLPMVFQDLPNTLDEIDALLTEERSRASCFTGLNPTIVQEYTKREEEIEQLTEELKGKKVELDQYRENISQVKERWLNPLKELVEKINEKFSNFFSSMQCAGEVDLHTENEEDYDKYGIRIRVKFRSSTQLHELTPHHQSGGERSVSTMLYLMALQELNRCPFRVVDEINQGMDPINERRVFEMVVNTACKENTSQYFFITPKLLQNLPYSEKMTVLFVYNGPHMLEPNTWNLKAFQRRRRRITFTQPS
Sequence of UniProt Q8TC07 (Q8TC07 whole entry, looked up): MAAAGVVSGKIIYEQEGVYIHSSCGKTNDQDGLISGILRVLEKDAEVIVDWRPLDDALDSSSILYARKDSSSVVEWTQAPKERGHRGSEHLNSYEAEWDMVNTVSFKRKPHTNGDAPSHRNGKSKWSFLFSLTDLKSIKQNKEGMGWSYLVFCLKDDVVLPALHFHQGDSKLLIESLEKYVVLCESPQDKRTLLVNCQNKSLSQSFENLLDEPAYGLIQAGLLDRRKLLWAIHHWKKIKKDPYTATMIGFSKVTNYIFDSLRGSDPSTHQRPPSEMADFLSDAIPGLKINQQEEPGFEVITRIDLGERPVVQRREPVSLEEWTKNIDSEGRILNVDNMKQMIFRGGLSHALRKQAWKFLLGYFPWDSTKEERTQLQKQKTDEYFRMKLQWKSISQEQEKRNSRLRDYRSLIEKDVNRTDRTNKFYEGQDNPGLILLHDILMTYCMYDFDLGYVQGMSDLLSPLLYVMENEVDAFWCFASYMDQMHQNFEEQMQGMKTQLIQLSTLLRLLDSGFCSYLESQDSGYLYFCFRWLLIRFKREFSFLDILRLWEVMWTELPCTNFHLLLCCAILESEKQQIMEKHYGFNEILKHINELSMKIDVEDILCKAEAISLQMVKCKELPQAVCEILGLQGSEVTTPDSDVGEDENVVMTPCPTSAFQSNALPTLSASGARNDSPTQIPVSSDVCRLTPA
Sequence of UniProt P02786 (P02786 whole entry, looked up): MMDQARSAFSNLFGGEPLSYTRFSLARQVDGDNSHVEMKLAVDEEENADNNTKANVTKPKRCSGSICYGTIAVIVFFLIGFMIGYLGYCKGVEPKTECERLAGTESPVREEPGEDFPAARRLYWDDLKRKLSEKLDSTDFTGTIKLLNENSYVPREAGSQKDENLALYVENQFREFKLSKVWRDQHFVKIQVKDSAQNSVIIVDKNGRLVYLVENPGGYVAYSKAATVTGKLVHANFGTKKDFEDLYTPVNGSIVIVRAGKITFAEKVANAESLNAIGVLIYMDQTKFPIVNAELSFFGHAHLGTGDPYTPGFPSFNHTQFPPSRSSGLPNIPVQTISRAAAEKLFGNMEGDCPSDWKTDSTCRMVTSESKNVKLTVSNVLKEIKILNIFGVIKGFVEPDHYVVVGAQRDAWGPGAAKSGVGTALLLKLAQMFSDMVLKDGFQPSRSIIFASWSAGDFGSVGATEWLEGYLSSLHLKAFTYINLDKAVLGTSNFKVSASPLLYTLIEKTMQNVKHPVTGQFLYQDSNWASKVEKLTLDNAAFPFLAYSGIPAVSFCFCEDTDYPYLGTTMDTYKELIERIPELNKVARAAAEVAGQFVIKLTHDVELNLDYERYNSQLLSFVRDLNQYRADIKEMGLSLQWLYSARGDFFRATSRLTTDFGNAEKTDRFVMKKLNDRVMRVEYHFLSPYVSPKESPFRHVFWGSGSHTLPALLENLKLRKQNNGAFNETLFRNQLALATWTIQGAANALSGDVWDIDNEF
Sequence of UniProt Q86UE8 (Q86UE8 whole entry, looked up): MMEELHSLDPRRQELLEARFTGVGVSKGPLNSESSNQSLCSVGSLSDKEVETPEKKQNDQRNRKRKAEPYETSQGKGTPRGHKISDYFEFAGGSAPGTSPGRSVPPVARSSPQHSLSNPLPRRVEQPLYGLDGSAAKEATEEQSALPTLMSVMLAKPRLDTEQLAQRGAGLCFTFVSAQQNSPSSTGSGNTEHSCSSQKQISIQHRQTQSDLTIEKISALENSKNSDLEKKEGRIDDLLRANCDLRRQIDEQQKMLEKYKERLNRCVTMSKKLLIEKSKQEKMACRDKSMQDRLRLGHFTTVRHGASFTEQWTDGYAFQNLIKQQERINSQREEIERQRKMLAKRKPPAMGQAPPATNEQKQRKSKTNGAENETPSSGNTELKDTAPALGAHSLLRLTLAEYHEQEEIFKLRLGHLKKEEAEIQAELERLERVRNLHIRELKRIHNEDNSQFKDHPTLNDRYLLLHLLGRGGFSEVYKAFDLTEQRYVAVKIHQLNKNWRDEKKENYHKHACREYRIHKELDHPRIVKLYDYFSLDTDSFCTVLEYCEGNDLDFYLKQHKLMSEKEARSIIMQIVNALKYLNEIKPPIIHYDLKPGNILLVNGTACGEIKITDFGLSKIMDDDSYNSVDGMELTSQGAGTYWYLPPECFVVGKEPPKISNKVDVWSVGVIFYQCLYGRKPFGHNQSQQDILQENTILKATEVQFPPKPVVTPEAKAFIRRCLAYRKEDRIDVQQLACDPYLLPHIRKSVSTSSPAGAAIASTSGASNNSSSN
Sequence of UniProt Q6P1M0 (Q6P1M0 whole entry, looked up): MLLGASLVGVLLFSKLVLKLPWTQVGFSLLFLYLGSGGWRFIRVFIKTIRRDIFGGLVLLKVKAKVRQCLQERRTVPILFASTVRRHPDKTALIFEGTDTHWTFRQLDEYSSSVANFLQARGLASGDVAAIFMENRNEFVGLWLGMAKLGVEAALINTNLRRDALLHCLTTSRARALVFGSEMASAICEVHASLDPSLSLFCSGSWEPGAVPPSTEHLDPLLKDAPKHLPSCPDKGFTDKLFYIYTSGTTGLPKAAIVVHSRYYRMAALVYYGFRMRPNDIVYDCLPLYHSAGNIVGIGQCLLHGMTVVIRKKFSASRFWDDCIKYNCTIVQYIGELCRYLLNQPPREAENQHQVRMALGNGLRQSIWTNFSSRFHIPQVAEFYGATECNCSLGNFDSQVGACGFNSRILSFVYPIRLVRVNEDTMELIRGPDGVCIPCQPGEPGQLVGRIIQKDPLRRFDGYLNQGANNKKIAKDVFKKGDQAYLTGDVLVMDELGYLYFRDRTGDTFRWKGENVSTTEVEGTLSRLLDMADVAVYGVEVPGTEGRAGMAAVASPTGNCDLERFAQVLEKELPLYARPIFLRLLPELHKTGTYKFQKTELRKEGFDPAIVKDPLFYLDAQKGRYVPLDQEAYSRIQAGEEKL
Sequence of UniProt Q9H5Q4 (Q9H5Q4 whole entry, looked up): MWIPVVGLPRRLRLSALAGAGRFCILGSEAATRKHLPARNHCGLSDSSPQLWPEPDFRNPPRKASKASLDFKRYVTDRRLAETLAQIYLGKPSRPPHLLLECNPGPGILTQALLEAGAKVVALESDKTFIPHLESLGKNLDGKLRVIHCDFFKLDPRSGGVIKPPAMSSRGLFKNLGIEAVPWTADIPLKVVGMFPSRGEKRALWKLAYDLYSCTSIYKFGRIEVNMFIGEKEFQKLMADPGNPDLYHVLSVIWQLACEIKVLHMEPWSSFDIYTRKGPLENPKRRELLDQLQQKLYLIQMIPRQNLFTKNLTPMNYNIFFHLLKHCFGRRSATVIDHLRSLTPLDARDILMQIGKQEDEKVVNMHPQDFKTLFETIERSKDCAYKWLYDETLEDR
Sequence of UniProt Q08945 (Q08945 whole entry, looked up): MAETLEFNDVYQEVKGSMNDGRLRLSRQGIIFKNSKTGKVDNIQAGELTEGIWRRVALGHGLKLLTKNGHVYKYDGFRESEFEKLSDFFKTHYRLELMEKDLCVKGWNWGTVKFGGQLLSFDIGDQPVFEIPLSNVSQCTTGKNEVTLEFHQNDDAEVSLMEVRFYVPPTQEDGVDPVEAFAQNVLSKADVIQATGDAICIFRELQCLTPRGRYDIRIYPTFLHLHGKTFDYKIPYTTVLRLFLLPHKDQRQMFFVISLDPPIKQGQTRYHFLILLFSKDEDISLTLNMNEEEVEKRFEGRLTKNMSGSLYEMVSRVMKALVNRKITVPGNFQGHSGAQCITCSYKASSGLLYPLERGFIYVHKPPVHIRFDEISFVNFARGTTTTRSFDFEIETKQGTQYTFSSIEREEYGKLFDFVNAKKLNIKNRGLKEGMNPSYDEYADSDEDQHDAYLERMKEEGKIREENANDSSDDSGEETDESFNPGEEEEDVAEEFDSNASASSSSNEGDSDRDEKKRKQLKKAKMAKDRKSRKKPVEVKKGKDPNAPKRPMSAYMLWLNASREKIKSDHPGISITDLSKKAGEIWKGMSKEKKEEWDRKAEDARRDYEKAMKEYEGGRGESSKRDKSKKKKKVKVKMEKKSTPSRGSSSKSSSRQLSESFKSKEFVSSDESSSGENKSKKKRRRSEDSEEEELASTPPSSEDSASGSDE

Target	log2 fold change [1]	log2 fold change (volasertib)	log2 fold change [2]	log2 fold change (epoxomicin)	log2 fold change [3]	log2 fold change [4]	log2 fold change [5]	log2 fold change (rosiglitazone)	log2 fold change [6]	log2 fold change [7]	log2 fold change (saracatinib)	log2 fold change (sotrastaurin)	log2 fold change (alvocidib)	log2 fold change (Tubastatin A)	log2 fold change [8]	log2 fold change (defactinib)	log2 fold change (rucaparib)	log2 fold change [9]	log2 fold change (encorafenib)	log2 fold change [10]
SMARCA5 (UniProt O60264)	-0.242	-0.333	0.045	0.092	-0.088	-0.06	0.053	-0.003	0.121	0.076	-0.084	-0.235	-0.193	0.082	0.038	-0.145	0.035	0.065	0.116	0.01
SRPRA (UniProt P08240)	-0.116	-0.107	0.007	0.02	-0.07	-0.036	0.032	-0.002	-0.055	0.009	-0.001	-0.006	-0.014	-0.007	0.033	0.022	0.116	0.06	0.019	-0.044
SSRP1 (UniProt Q08945)	-0.121	-0.412 (active)	0.052	0.02	-0.073	0.007	0.01	0.052	-0.003	-0.067	0.01	-0.049	-0.157	0.099	-0.052	-0.23 (active)	-0.038	-0.045	0.048	-0.05
STXBP5 (UniProt Q5T5C0)	-0.085	-0.344 (active)	0.021	0.151	-0.019	0.046	0.033	0.007	0.015	-0.006	-0.014	0.019	-0.085	0.01	-0.023	-0.011	-0.002	-0.032	0.028	-0.003
SSB (UniProt P05455)	-0.154	-0.131	0.083	-0.011	0.015	0.04	-0.012	0.044	-0.001	-0.194	-0.001	-0.158	-0.123	0.015	0.016	-0.187	-0.031	-0.089	0	0.042
SNUPN (UniProt O95149)	-0.133	-0.296 (active)	0.014	-0.013	0.019	-0.076	0.003	-0.001	-0.01	-0.004	0.052	-0.069	-0.061	-0.036	-0.019	-0.056	-0.027	-0.04	0.021	0.028
STK4 (UniProt Q13043)	0.024	0.006	0.014	0.033	-0.029	-0.041	0.013	0.03	0.004	-0.061	0.006	0.029	-0.01	0.039	0.01	-0.002	-0.008	0.012	0.077	-0.003
SLC27A4 (UniProt Q6P1M0)	-0.048	-0.473 (active)	0.03	-0.064	-0.014	-0.036	0.04	0.066	-0.051	-0.158	-0.035	0.035	-0.09	-0.005	-0.083	-0.084	0.06	0.072	0.018	-0.05
TLK2 isoform 2 (UniProt Q86UE8)	-0.015	-0.112	0.029	-0.01	0.057	-0.024	-0.012	0.014	-0.039	-0.054	0.048	-0.012	-0.027	0.014	-0.031	0	-0.051	-0.003	-0.006	0
SLC7A6OS (UniProt Q96CW6)	-0.027	-0.084	-0.042	0.01	-0.07	-0.038	0.004	-0.06	-0.05	0.055	0.14	0.008	0.024	-0.001	0.031	-0.144	-0.05	-0.078	-0.004	0.06
SLIRP (UniProt Q9GZT3)	0.05	0.343	-0.093	0.302	0.015	0.02	0.08	0.058	0.092	0.06	-0.068	-0.141	-0.143	0.019	-0.045	-0.005	0.148	-0.185	-0.094	0.096
TFB2M (UniProt Q9H5Q4)	-0.096	-0.326 (active)	0.049	0.071	0	-0.002	0.031	0.042	-0.049	-0.179	-0.029	-0.031	-0.082	-0.012	0.02	-0.06	-0.013	-0.054	-0.002	-0.001
TBCD (UniProt Q9BTW9)	-0.061	-0.315 (active)	0.074	-0.012	0.028	-0.002	0.033	0.016	-0.044	-0.094	0.003	-0.056	-0.096	0.05	-0.016	-0.056	0	-0.031	0.018	-0.007
TBC1D15 isoform 3 (UniProt Q8TC07)	-0.221	-0.485 (active)	0.04	0.004	-0.081	-0.024	0.031	0.05	0.018	-0.241 (active)	-0.01	-0.117	-0.054	-0.011	-0.014	-0.09	0.059	-0.012	0.068	-0.003
TFRC (UniProt P02786)	-0.589 (active)	-0.417 (active)	-0.035	-0.009	0.051	-0.005	0.004	-0.007	-0.033	-0.289 (active)	0.008	0.005	0.01	-0.028	0.029	-0.03	-0.003	-0.056	0.019	-0.004
SMC5 (UniProt Q8IY18)	0.042	0.054	-0.009	0.018	-0.023	-0.025	0.033	0	0.005	0.037	-0.005	-0.075	0	-0.034	0.056	-0.05	0.015	-0.046	-0.045	-0.014
